From the supplement of paper PMC9477273

test system: DRIVER-selected RNA biosensor (aptazyme) pool; assay: maximum fold change of ribozyme cleavage across biosensor pool versus no-compound control; higher = stronger biosensor response (ligand inhibits cleavage); conditions: 10 µM
In short: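 Values are the maximum fold change of cleavage over all biosensors in a CleaveSeq assay, defined as the cleaved:uncleaved read-fraction ratio against a no-compound condition after correction with reference sequences. The 1,730 array-resynthesized ribozyme biosensors were T7-transcribed for 15–30 min at 37°C with 9 mM rNTPs and a single compound at 10 µM final, then reverse-transcribed at 50°C. Read counts came from Illumina sequencing of PCR-barcoded cleaved and uncleaved products.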

| Structure (SMILES) | maximum fold change |
| --- | --- |
| CCOCCCNC(=O)/C(C#N)=C/c1c(Oc2ccc(Br)cc2)nc2ccccn2c1=O | 3.31 |
| Cc1c(C(=O)NCc2ccccc2Cl)oc2c1-c1[nH]ncc1CC2 | 2.79 |
| OCCCN/C=C/1C(=O)CC(CC1=O)c1ccc(cc1)OC (stereo unspecified) | 1.74 |
| Cc1c[n+]([O-])n(-c2ccc(C(=O)O)cc2)n1 | 2.15 |
| COc1cccc(/C=C(\C#N)c2nc3ccccc3[nH]2)c1O | 11.2 |
| COc1ccc(C=C2C(=O)c3ccccc3C2=O)c(C)c1 | 2.53 |
| N#C/C(=Cc1c(Oc2ccccc2)nc2n(c1=O)cccc2)/c1nc2c(s1)cccc2 | 21 |
| CCC(C)NC(=O)Cn1cc(C=O)c2ccccc21 (stereo unspecified) | 4.38 |
| CCc1ccc2oc(C(=O)N(Cc3ccccc3F)C3CCS(=O)(=O)C3)c(C)c2c1 (stereo unspecified) | 4.9 |
| COc1ccc(-c2cn3c4ccccc4n(N)c3n2)cc1OC | 3.73 |
| Cc1ccc(CNC(=O)c2cc3c(=O)oc4ccccc4c3s2)o1 | 3.09 |
| Cc1ccc(C(=O)/C=C2\Nc3ccccc3NC2=O)cc1C | 7.35 |
| O=C1N=c2sc(nn2C(=N)/C/1=Cc1c[nH]c2c1cccc2)N1CCCC1 | 7.4 |
| Cc1ccc(CNCc2c(C(=O)O)c(C)n(Cc3ccccc3C)c2C)o1 | 3.25 |
| COc1ccc(OC)c(/C=C2/N=C(c3cccc(Cl)c3Cl)OC2=O)c1 | 4.84 |
| Cc1oc2ncn3nc(-c4ccc(F)cc4)nc3c2c1C | 10.5 |

| Structure (SMILES) | maximum fold change |
| --- | --- |
| Cc1cc2c(c(=O)n1CCN(C)C)C(c1cccc(Br)c1)C(C#N)=C(N)O2 (stereo unspecified) | 2.39 |
| O=C(c1ccccc1O)N1CCOCC1 | 1.99 |
| O=C(NC1(C(F)(F)F)N=C(c2ccccc2)N(C2CCCCC2)C1=O)c1ccco1 (stereo unspecified) | 2.01 |
| c1cncc(-c2nc3cc(Oc4ccc5[nH]c(-c6cccnc6)nc5c4)ccc3[nH]2)c1 | 12.5 |
| CCOC(=O)c1c(NC(=O)COc2ccc(Cl)cc2Cl)sc2c1CCC2 | 3.01 |
| CCOCCCNC(=O)c1cc(C)nn1-c1ccccc1 | 2.81 |
| CCOc1ccc(CCNC(=O)CCn2c(=O)c3cccn3c3cccnc32)cc1OCC | 2.67 |
| CCOc1cc(C2c3c(-c4ccccc4O)n[nH]c3C(=O)N2CCO)ccc1OCc1ccccc1 (stereo unspecified) | 3.55 |
| CCOc1ccc(S(=O)(=O)N2CCN(Cc3ccccc3)CC2)c2cccnc12 | 5.08 |
| Cc1nn2c(-c3ccco3)nnc2c2ccccc12 | 8.73 |
| COCCNC(=O)/C(C#N)=C/c1c(Oc2ccccc2Cl)nc2ccccn2c1=O | 2.74 |
| CCN1CCN(C(=O)c2ccc(Cn3c(SCc4ccccc4F)nc4ccncc43)cc2)CC1 | 2.65 |
| O=C(NCC(=O)N1CCOCC1)c1ccccc1 | 1.78 |
| O=C(NCc1ccc2c(c1)OCO2)c1cc(-c2ccc(Cl)cc2)n[nH]1 | 3.13 |
| COc1ccc(OC)c(/C=C2/N=C(c3ccc(OC)c(Br)c3)OC2=O)c1 | 2.65 |
